Test systems include HCT-15 colon; HT29 colon; SNB-75 CNS; SNB-19 CNS; U251 CNS; PC-3 prostate; SK-MEL-5 melanoma; UACC-62 melanoma; LOX IMVI melanoma; SK-MEL-28 melanoma; SK-MEL-2 melanoma; EKVX NSCLC; SN12C renal; UO-31 renal; TK-10 renal; ACHN renal; CAKI-1 renal; A498 renal; CCRF-CEM leukemia; MOLT-4 leukemia.
Common to all, as to assay: NCI-60 one-dose screen, 48 h (100 = growth as untreated, 0 = no growth, -100 = all killed)
Details in all cases: 10 µM unless noted

Molecules are shown by their SMILES. The panel holds about 83,000 compounds, 20% with a hit somewhere; the sample as a whole holds those more often.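 Cells were grown in 96-well plates and exposed to the test compound at a single concentration for 48 hours; results are reported as percent growth, with values below 10 considered active.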 Values without a mark were called inactive. The source made the active and inactive calls.

As for `C=C1C(=O)O[C@H]2[C@H]1CC/C(CNC(=O)c1cccc3ccccc13)=C\CC[C@@]1(C)O[C@@H]21`, the growth with HCT-15 colon is 10.2%; with HT29 colon, 8.85% (active); in the experiment on SNB-75 CNS it was 82.6%; in the experiment with SNB-19 CNS, 66.4%; with U251 CNS, 59%; in the experiment on PC-3 prostate, 53.7%. Further, the growth with SK-MEL-5 melanoma is 60.1%; in the experiment with UACC-62 melanoma, 31.4%; with LOX IMVI melanoma, 24.3%; in the experiment on SK-MEL-28 melanoma, 41.2%; with SK-MEL-2 melanoma it was 70.7%; in the experiment on EKVX NSCLC, 65.9%. In addition, the growth in the experiment with SN12C renal was 25%; with UO-31 renal, 37.9%; in the experiment on TK-10 renal, 34.8%; in the experiment with ACHN renal, 11.6%; in the experiment with CAKI-1 renal, 40%; in the experiment on A498 renal, 81.8%. Besides, the figures for the growth with CCRF-CEM leukemia and in the experiment on MOLT-4 leukemia were 1.76% (active) and 4.8% (active), respectively.
Turning to `C[C@H]1[C@H](C)CC[C@]2(C(=O)Nc3ccc4ncccc4c3)CC[C@]3(C)C(=CC[C@@H]4[C@@]5(C)CCCNC(C)(C)[C@@H]5CC[C@]43C)[C@H]12`, the growth in the experiment with HCT-15 colon was -83.7% (active); with HT29 colon it was -88.5% (active); with SNB-75 CNS, 78.2%; with SNB-19 CNS it was -59.6% (active); in the experiment on U251 CNS, -86.3% (active); in the experiment with PC-3 prostate, -4.73% (active). Besides, the growth was -18.8% (active) in the experiment on SK-MEL-5 melanoma; -74.5% (active) with UACC-62 melanoma; -89.7% (active) in the experiment with LOX IMVI melanoma; -67.3% (active) in the experiment with SK-MEL-28 melanoma; 90.5% with SK-MEL-2 melanoma; 76.6% with EKVX NSCLC. For the same molecule, the growth in the experiment with SN12C renal was -86.1% (active); in the experiment with UO-31 renal, -76.5% (active); in the experiment on TK-10 renal it was 102%; with ACHN renal it was -75.1% (active); with CAKI-1 renal, 26.7%; in the experiment with A498 renal it was 98.3%. Further, the results for the growth in the experiment on CCRF-CEM leukemia and with MOLT-4 leukemia were -25.5% (active) and -47.9% (active), respectively.
As to `CCOc1ccc(Nc2nc(-c3ccc4c(c3)NC(=O)CO4)cs2)cc1`, the growth is 51.3% with HCT-15 colon; 62% in the experiment with HT29 colon; 56.8% with SNB-75 CNS; 81.4% with SNB-19 CNS; 66.8% in the experiment on U251 CNS; 24.6% with PC-3 prostate. For the same molecule, the growth with SK-MEL-5 melanoma is -11.2% (active); in the experiment on UACC-62 melanoma, 52.1%; in the experiment on LOX IMVI melanoma it was 43.9%; in the experiment on SK-MEL-28 melanoma, 33.6%; in the experiment on SK-MEL-2 melanoma, 81.3%; in the experiment with EKVX NSCLC, 89%. Further, the growth with SN12C renal is 78.6%; with UO-31 renal it was 63.7%; in the experiment with TK-10 renal, 85.5%; in the experiment on ACHN renal it was 52.3%; in the experiment on CAKI-1 renal it was 108%; in the experiment with A498 renal it was 103%. Also, the growth was 32.9% with CCRF-CEM leukemia and 6.58% (active) with MOLT-4 leukemia.
Regarding `CNCCOc1nc2c3cnccc3cc(-c3cc(OC)c(OC)c(OC)c3)c2c2ccncc12`, the growth with HCT-15 colon was -6.39% (active); with HT29 colon, -39.9% (active); with SNB-75 CNS, -64.6% (active); in the experiment with SNB-19 CNS, -8.3% (active); with U251 CNS, -17.1% (active); with PC-3 prostate, -13.4% (active). In addition, the growth was -97.7% (active) with SK-MEL-5 melanoma; -62.1% (active) in the experiment with UACC-62 melanoma; -46.8% (active) in the experiment with LOX IMVI melanoma; -71.6% (active) in the experiment with SK-MEL-28 melanoma; -77.5% (active) in the experiment on SK-MEL-2 melanoma; -45.9% (active) in the experiment on EKVX NSCLC. Moreover, the growth in the experiment on SN12C renal was -36.9% (active); with UO-31 renal, -42.7% (active); in the experiment on TK-10 renal, -34.2% (active); in the experiment with ACHN renal, -73.8% (active); in the experiment on CAKI-1 renal, -31% (active); with A498 renal, -87.2% (active). Also, the values for the growth with CCRF-CEM leukemia and with MOLT-4 leukemia were -13.1% (active) and -15.1% (active), respectively.
For `COc1ccc(/C=C/C(=O)Nc2cc(/C=C\c3cc(OC)c(OC)c(OC)c3)cc(OC)c2OC)cc1OC`, the growth in the experiment with HCT-15 colon was 25.9%; in the experiment on HT29 colon, 14.6%; with SNB-75 CNS, 34.7%; in the experiment on SNB-19 CNS, 46.2%; in the experiment with U251 CNS, 41.3%; in the experiment on PC-3 prostate, 20.7%. The growth in the experiment on SK-MEL-5 melanoma was -59.3% (active); in the experiment on UACC-62 melanoma, 16.3%; in the experiment on LOX IMVI melanoma, 27.7%; in the experiment with SK-MEL-28 melanoma, 40.1%; in the experiment on SK-MEL-2 melanoma, 19.9%; with EKVX NSCLC, 31.4%. For the same molecule, the growth was 33% in the experiment on SN12C renal; 19.4% with UO-31 renal; 73.9% with TK-10 renal; 39.1% with ACHN renal; 12% with CAKI-1 renal; -1.95% (active) in the experiment with A498 renal. The values for the growth in the experiment on CCRF-CEM leukemia and in the experiment with MOLT-4 leukemia were 3.79% (active) and -13.9% (active), respectively.
As to `CC(=O)O[C@@H]1C2CCC3C(CC[C@@]4(C)C3CC[C@@H]4C(C)N(C)C)[C@@]2(C)CC[C@@H]1NC(=O)C=C(C)C` (stereo not given in full), the growth was -58.1% (active) in the experiment with HCT-15 colon; -39.5% (active) with HT29 colon; 12% with SNB-75 CNS; 65.6% in the experiment with SNB-19 CNS; 14.9% in the experiment on U251 CNS; 10.5% with PC-3 prostate. The growth with SK-MEL-5 melanoma is -93.1% (active); in the experiment on UACC-62 melanoma, -49.9% (active); in the experiment on LOX IMVI melanoma it was -43.5% (active); with SK-MEL-28 melanoma, -91.7% (active); in the experiment with SK-MEL-2 melanoma it was 31.9%; in the experiment on EKVX NSCLC it was 30.8%. Moreover, the growth in the experiment on SN12C renal is 32.7%; with UO-31 renal, 6.19% (active); with TK-10 renal, 47.2%; in the experiment with ACHN renal, 25.4%; with CAKI-1 renal, -6.25% (active); in the experiment with A498 renal it was 60.6%. Also, the results for the growth in the experiment with CCRF-CEM leukemia and with MOLT-4 leukemia were -12% (active) and -50.6% (active), respectively.
As for `O=C1Nc2ccccc2/C1=C\c1c(-c2ccc(F)cc2)nc2ccccn12`, the growth in the experiment with HCT-15 colon is 58.2%; in the experiment on HT29 colon, 58.7%; in the experiment with SNB-75 CNS, 71.3%; with SNB-19 CNS it was 77.7%; with U251 CNS, 93.3%; in the experiment with PC-3 prostate, 62.5%. Further, the growth in the experiment on SK-MEL-5 melanoma was 58%; in the experiment on UACC-62 melanoma it was 65.1%; in the experiment with LOX IMVI melanoma it was 68.3%; in the experiment with SK-MEL-28 melanoma it was 87.2%; with SK-MEL-2 melanoma, 75.5%; in the experiment on EKVX NSCLC it was 45.6%. The growth is 82.5% in the experiment on SN12C renal; 41% with UO-31 renal; 109% with TK-10 renal; 54.9% in the experiment on ACHN renal; 44.3% in the experiment on CAKI-1 renal; 70.8% in the experiment on A498 renal. The values for the growth with CCRF-CEM leukemia and in the experiment with MOLT-4 leukemia were 67.9% and 57%, respectively.

(Values after PubChem BioAssay (NCI).)
